According to PubChem BioAssay AID1347051 (National Center for Advancing Translational Sciences (NCATS), 2019):
Hit rate of the full screen: of about 1,400 compounds, about 980 (70%) were called active. About 16% were inconclusive and are not listed. The set was probably picked from earlier hits. Not all results are given here. Values without a mark were called inactive. Calls come from the whole dose curve.

experiment: Natriuretic polypeptide receptor (hNpr1) antagonism - Counterscreen GloSensor control cell line; details: HEK293 GloSensor cGMP, SNP-stimulated, luminescence; series mostly up to 57.6 µM; activity change, negative = inhibition: at the top concentration; note: nearly all actives have a fitted effect of over 70% in size
Experimental: cGMP production was measured using a circular permutated firefly luciferase (FLuc) enzyme functionally linked to the cGMP binding domain of human phosphodiesterase 5 (GloSensor technology pGS-40F, (Fan, F. et al. 2008). The cGMP-sensor was expressed in human embryonic kidney 293 (HEK-293) cells and FLuc activity was measured after stimulation with the NO-donor sodium nitroprusside (SNP). SNP activates the endogenously expressed soluble guanylyl cyclase (GC) producing cGMP which then binds to the GloSensor resulting in FLuc activation, the enzymatic activity of which can be measured as bioluminescence with addition of luciferin substrate. F. Fan, B. F. Binkowski, B. L. Butler, P. F. Stecha, M. K. Lewis, K. V. Wood, Novel genetically encoded biosensors using firefly luciferase. ACS Chem Biol 3, 346-351 (2008).
PROTOCOL TABLE (as described by Inglese J, Shamu CE and Guy RK. 2007) SEQUENCE No. (e.g., 1, 2, 3, etc.); PARAMETER (e.g., Cells, Incubation, Reagent, etc.); VALUE and DESCRIPTION. 1. Cells. Seed 1500 HEK293 cGMP-sensor cells per well in 4uL into Greiner 1536-well white/solid bottom high base, TC plates. 2. Incubation. Incubate plated cells at 37C in 5% CO2, 95% RH overnight. 3. Reagent. Add 1uL per well GloSensor reagent from Promega (2% final concentration) or CO2 independent media vehicle control to respective columns of Greiner 1536-well plates. 4. Incubation. Incubate plated cells at room temperature for 2 h, protect from light. 5. Compounds. Library compounds and DMSO vehicle control added at 23nL per well, transferred by Pin Tool. 6. Incubation. Incubate plated cells for 30 min. at room temperature, protect from light. 7. Detector. GloSensor baseline pre-read luminescence measured using CCD-based camera (Viewlux). 8. Compound. Add 1uL of sodium nitroprusside (SNP) to 50 uM final concentration to stimulate soluble guanylyl cyclase (GC) or CO2 independent media as vehicle control. 9. Incubation. Incubate treated cells at room temperature for 20 min., protect from light. 10. Detector. GloSensor post-SNP luminescence measured using CCD-based camera (Viewlux). NOTES (numbers refer to Sequence numbers above; values are from representative experiments) 1. HEK293 cells expressing GIP/pGS-40F were grown to 85-95% confluence (48-72 h) in T175 culture flasks (CO2 independent media supplemented with 10% FBS, 1% Pen/Strep antibiotics, and 1 ug/mL puromycin). Trypsinize and harvest cells from T175 culture flasks and filter through 40 um cell strainer. Cells counted with Invitrogen Countess (30,000,000 - 50,000,000 cells/flask). Cells diluted to a final concentration of 375 cells/uL in CO2 independent media and a Millipore multidrop used to dispense 1500 cells per well (4uL/well) into 13 1536-well Greiner White/Solid bottom, high base tissue-culture treated (TC) plates and one Aurora 1536-well Black/Clear bottom, low base, TC plate (for visual inspection of cell health throughout the duration of the assay). 2. Cells incubated for 24 h. at 37C in 95% RH incubator with metal lid having gas-exchange holes. 3. Prepare GloSensor Reagent (Promega): Reconstitute GloSensor luciferase substrate by adding 8.2mL Hepes buffer to 250mg substrate, mix well, protect from light and stored at -80C. Prepare a fresh 12% GloSensor solution in CO2 independent supplemented plating media (see above). Mix well and store at ambient temperature, protected from light. 1uL 12% GloSensor Luciferase Reagent added (2% final concentration) to respective columns of 13 x 1536-well Greiner plate with BioRaptr, 1uL CO2 independent plating media added to respective columns as vehicle control with BioRaptr. 4. Cells incubated for 2 h. at ambient temperature, protected from light with metal lid having gas-exchange holes. 5. 23nL of library compounds or DMSO vehicle control transferred to 13 Greiner white/solid bottom high base, TC plates in 11 interplate 1:3 titrations (see Yasgar, A. et al. 2008) with Pintool. 6. […]
% is set by controls: 0 for no effect and ±100 for the full control effect; potency is the fitted concentration of half-maximal effect.

Row | SMILES | Potency | activity change, negative = inhibition [%]
1 | CCC(CC)c1cc([C@H]2CN3CC[C@H]2C[C@@H]3CNS(=O)(=O)c2ccccc2C#N)nc(-c2ccncc2)n1 | – | -6.91
2 | COc1cc2c(cc1Oc1cccc(N(C)C)c1)NC(=O)C21CCN(CCC(C)C)CC1 | 31.4 µM (active) | –
3 | CCC(CC)c1cc([C@H]2CN3CC[C@H]2C[C@@H]3CNS(=O)(=O)Cc2ccccc2)nc(-c2ccncc2)n1 | – | 2.91
4 | COc1cc2c(cc1Oc1cccc(N(C)C)c1)NC(=O)C21CCN(Cc2ccccn2)CC1 | 19.3 µM (active) | –
5 | COc1cc2c(cc1OCc1ccncc1)NC(=O)C21CCN(c2ncc(F)cn2)CC1 | 44.4 µM (active) | –
6 | CCC(CC)c1cc([C@H]2CN3CC[C@H]2C[C@@H]3CNC(=O)NCc2ccccc2)nc(-c2ccncc2)n1 | – | -5.58
7 | COc1cc2c(cc1Oc1cccc(N(C)C)c1)NC(=O)C21CCN(c2cnccn2)CC1 | 21.7 µM (active) | –
